Apoferritin bind – candidate novel general anesthetic via apoferritin binding | AID 485281 | P02791 | apoferritin/1-aminoanthracene competitive binding, fluorescence | Potency, µM (doses to about 77.5 µM), usual class: inhibitors | actives 0.074% (n = 350,000); note: nearly all actives have a fitted effect of over 20% in size
Target sequence (P02791 2-175 limits assumed): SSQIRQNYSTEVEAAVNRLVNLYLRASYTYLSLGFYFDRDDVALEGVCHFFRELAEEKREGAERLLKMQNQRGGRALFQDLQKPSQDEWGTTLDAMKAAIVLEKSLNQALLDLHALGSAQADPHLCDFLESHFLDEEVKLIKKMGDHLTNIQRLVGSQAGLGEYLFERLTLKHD
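Horse-spleen apoferritin (10 uM) was mixed with 50% saturated 1-aminoanthracene in PBS, exposed to compounds for 10 min at room temperature, and read for fluorescence (ex 380 nm, em 535 nm). Competitive displacement was fitted with a four-parameter Hill equation.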
BRCA1 expr up – increases BRCA1 expression; actives 1.1% (n = 380,000); Potency, µM (doses to about 46.1 µM), actives largely listed as activators; MCF7-BRCA1-FFLuc reporter, luminescence, 48 h; response scale: scaled: vehicle 0%, 10 µM genistein 100%; AID 624202; note: nearly all actives have a fitted effect of over 80% in size
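Cells: MCF7-BRCA1-FFLuc, 2000/well. Exposure: 48 h, 37 °C, 5% CO2. Read: luminescence, 15 min post-substrate. Controls: genistein 10 microM (maximal activation), DMSO (neutral).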
PTAP TSG101 blk – blocks PTAP/TSG101 interaction to inhibit HIV-1 budding; Q99816; Fluorescence polarization, FITC-PTAP peptide / Tsg101 binding; Potency, µM (titrated, usually from 115 µM), usual class: inhibitors; 340,000 tested, under 10 active; AID 493005; active = well fitted inhibition curve with a large enough effect in the main read-out, with a control signal flat, not every such curve was filed as active; inconclusive = small, poorly fitted or top-dose-only effect, or effect the other way, or a change in a side signal; inactive = no such curve, though single readings can be large or run the other way
Target sequence (Q99816 whole entry, looked up): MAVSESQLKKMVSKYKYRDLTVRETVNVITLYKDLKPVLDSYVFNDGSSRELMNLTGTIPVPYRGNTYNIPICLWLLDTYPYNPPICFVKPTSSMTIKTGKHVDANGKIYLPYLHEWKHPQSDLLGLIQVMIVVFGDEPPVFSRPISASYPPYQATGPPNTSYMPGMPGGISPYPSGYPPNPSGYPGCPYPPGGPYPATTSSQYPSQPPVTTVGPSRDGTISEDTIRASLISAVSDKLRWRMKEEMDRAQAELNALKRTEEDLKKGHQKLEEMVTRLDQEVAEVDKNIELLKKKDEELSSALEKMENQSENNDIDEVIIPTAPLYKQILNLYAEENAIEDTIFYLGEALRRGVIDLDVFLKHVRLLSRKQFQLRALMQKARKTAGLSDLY
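Compounds were pin-transferred onto Tsg101 binding domain (10 uM final) in HEPES pH 7.5 buffer, then FITC-PTAP peptide was added at 50 nM final. After 20 min at RT, polarization reported peptide displacement across a qHTS concentration series.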
TSHR antagonist – blocks TSH signaling through the human TSH receptor. activity change, negative = inhibition, % at 11.5 µM. TSHR-expressing cells, TSH-stimulated cAMP HTRF, 2 h; hits give low values. actives 0.2% (n = 330,000). AID 504810. P16473;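 active = activity change below a set negative limit, meaning inhibition stronger than a set level, cut at about -70% in these data; inconclusive = activity change between two set negative limits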
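Read-out is FRET at 665 nm (cryptate excitation 337 nm) from a cryptate-tagged anti-cAMP antibody, competed by cell cAMP against cAMP-d2. Compounds are tested on freshly harvested TSHR cells challenged with 4nM TSH (EC80) for 2 hours at 37 deg C.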
ASM inhibitor – blocks human secretory acid sphingomyelinase; placental ASM, HMU-PC fluorogenic substrate, 60 min; actives 0.006% (n = 340,000); Potency, µM (titrated, usually from 57.5 µM), usual class: inhibitors
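HMU-PC0 cleavage (9 uM final) by human placental ASM, 60 min at 37 °C following 10 min compound exposure at RT; stopped at pH 10, fluorescence Ex 386/Em 447 nm.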
Each line names hits and unclear results; the compound was inactive in the other large screens. Sampled rows, rich in hits. Any-hit rate of the full collection: about 1.2%. Unless noted, calls come from the whole dose curve; as a rule, active = well fitted curve in the direction sought with a large enough effect; inconclusive = small, poorly fitted or top-dose-only effect, or another doubt; inactive = no such curve, though single readings can be large; an effect the other way counts as inactive or inconclusive.

CN1CCCC1CCNc1ccc2c(=O)c3ccccc3oc2c1 (stereo not given)	BRCA1 expr up 12.6µM
CN1CCCC1CCNc1ccc2oc3ccccc3c(=O)c2c1 (stereo not given)	BRCA1 expr up 1.26µM
CC1(COS(N)(=O)=O)CCCCC1	Apoferritin bind 5.6µM
Cc1ccc(NC(=O)C(=O)NC2CCCCC2)cc1	BRCA1 expr up 1.3µM
CCCCNC(=O)CCC(=O)Nc1ccc2nc(N3CCCCC3)cc(C)c2c1	none
COc1cccc(N2CCN(c3ncnc4c3cnn4-c3ccc(C)cc3C)CC2)c1	TSHR antagonist -93
CCCc1noc(-c2ccc(N3CCCCC3)c([N+](=O)[O-])c2)n1	BRCA1 expr up 7.1µM (no result: PTAP TSG101 blk, TSHR antagonist, ASM inhibitor)
CC1CCCC(NC(=O)c2n[nH]c(=O)c3ccccc23)C1C (stereo not given)	BRCA1 expr up 11µM
Cc1ccc(-n2ncc3c(N4CCCC4)ncnc32)c(C)c1	Apoferritin bind inconclusive
c1ccc2c(c1)[nH]c1c(N3CCN(C4CCCCC4)CC3)ncnc12	Apoferritin bind 6.3µM
COc1ccc(NC(=O)c2ccc3c(c2)N(C)CCS3)cc1	BRCA1 expr up 10µM
Cc1ccc(C(=O)Nn2cnc3ccccc3c2=O)cc1C	BRCA1 expr up 8.9µM
O=C(NCCc1ccccc1)c1cnc2n(c1=O)CCS2	BRCA1 expr up 7.1µM
COc1ccc(C2C=C3CN(C(=O)OC(C)(C)C)S(=O)(=O)C3CC2OC(=O)c2cccc(C)c2)cc1 (stereo not given)	none (no result: BRCA1 expr up, PTAP TSG101 blk, TSHR antagonist, ASM inhibitor)
O=C(Nc1ccc2ncccc2c1)c1cc(Cl)ccc1Cl	BRCA1 expr up 7.9µM
Cn1c2ccccc2c(=O)c2cc(NCCCN3CCOCC3)ccc21	BRCA1 expr up inconclusive (no result: Apoferritin bind, PTAP TSG101 blk)
CNCc1nc(-c2ccc[nH]2)c2cc(Cl)ccc2n1	none (no result: Apoferritin bind, PTAP TSG101 blk, TSHR antagonist, ASM inhibitor)
CN(C)c1ccc(/C=C/c2ccnc3c(Cl)ccc(Cl)c23)cc1	none (no result: Apoferritin bind, PTAP TSG101 blk, TSHR antagonist, ASM inhibitor)
Cc1ccc(C(=O)Nc2ccc3ncccc3c2)cc1	BRCA1 expr up inconclusive
COc1ccc(-c2nnc3n2N=C(c2ccccc2OC)CS3)c(OC)c1	none (no result: BRCA1 expr up, PTAP TSG101 blk, TSHR antagonist, ASM inhibitor)
CCc1ccccc1NC(=O)c1ccc(-c2csc(C)n2)cc1	BRCA1 expr up 3.5µM
Nc1nc(COc2ccc3ccccc3c2)cs1	Apoferritin bind inconclusive, BRCA1 expr up 6.31µM (no result: TSHR antagonist)
CN(C)c1ccc(C2=Cc3ccccc3C2)cc1	none (no result: Apoferritin bind, PTAP TSG101 blk, TSHR antagonist, ASM inhibitor)
COc1ccc(Cn2nnnc2C(CC(C)C)N2CCN(c3ccccc3)CC2)cc1 (stereo not given)	TSHR antagonist -72
Cn1c(COc2ccccc2)nc2ccccc21	BRCA1 expr up 10µM
NCCCC[C@H](N)C(=O)N[C@@H](CCCN=C(N)N)C(=O)N1CCC[C@H]1C(=O)N1CCC[C@H]1C(=O)NCC(=O)N[C@@H](Cc1ccccc1)C(=O)N[C@@H](CO)C(=O)N1CCC[C@H]1C(=O)N[C@@H](Cc1ccccc1)C(=O)O	none (no result: BRCA1 expr up, PTAP TSG101 blk, TSHR antagonist, ASM inhibitor)
COc1cccc2sc3cc(NCCCN4CCOCC4)ccc3c(=O)c12	BRCA1 expr up 10µM (no result: Apoferritin bind)
O=c1c2ccccc2oc2ccc(NCCCN3CCOCC3)cc12	BRCA1 expr up inconclusive
Cc1ccc2nc(C(C)(C)C)c(Cc3ccccc3C(F)(F)F)n2c1	none (no result: Apoferritin bind, PTAP TSG101 blk, TSHR antagonist, ASM inhibitor)
CNC(=O)c1ccc(-c2nc(-c3ccccc3)cs2)cc1	BRCA1 expr up 2.5µM
Cc1ccc(-c2noc(-c3ccc(N4CCCC4)c([N+](=O)[O-])c3)n2)cc1	none (no result: PTAP TSG101 blk, TSHR antagonist, ASM inhibitor)
O/N=C(/CCc1ccccc1)c1ccc2c(c1)OCCO2	Apoferritin bind inconclusive, BRCA1 expr up 2.8µM
C/C(CCN1CCCc2nc(C)c(C)cc21)=N\O[C@@H](C)c1cn([C@H](CO)Cc2ccccc2)nn1	none (no result: BRCA1 expr up, PTAP TSG101 blk, TSHR antagonist, ASM inhibitor)
O=C1CCN(Cc2ccccc2)CCN1CCSc1ccccc1	BRCA1 expr up 8.9µM
Cc1cc(C(=O)CSc2nnnn2C)c(C)n1-c1ccc2c(c1)OCCO2	BRCA1 expr up 7.9µM
CCN(CCC#N)c1ccc(/C=C/c2ccnc3ccccc23)cc1	none (no result: Apoferritin bind, PTAP TSG101 blk, TSHR antagonist, ASM inhibitor)
CCCOC(=O)NCCCN(C)C	none (no result: BRCA1 expr up, PTAP TSG101 blk, TSHR antagonist, ASM inhibitor)
O=C(Nc1cccc(Nc2ccccc2)c1)c1cnn2c1NC(=C1CC1)C=C2C(F)F	none (no result: Apoferritin bind, PTAP TSG101 blk, TSHR antagonist, ASM inhibitor)

Screens deposited in PubChem by National Center for Advancing Translational Sciences (NCATS).
